Only some compounds are listed: those with a hit (about 2% of all), similar ones and a draw of the others.
PREPL inhibitor: inhibits the human prolyl oligopeptidase-like enzyme. actives 0.68% (n = 320,000). AID 2751. recombinant PREPL, fluorescence polarization activity-based probe. inhibition, % at 5.96 µM. Q4J6C6;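 note: 0% = enzyme with DMSO and 100% = wells lacking enzyme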
Target sequence (Q4J6C6 whole entry, looked up): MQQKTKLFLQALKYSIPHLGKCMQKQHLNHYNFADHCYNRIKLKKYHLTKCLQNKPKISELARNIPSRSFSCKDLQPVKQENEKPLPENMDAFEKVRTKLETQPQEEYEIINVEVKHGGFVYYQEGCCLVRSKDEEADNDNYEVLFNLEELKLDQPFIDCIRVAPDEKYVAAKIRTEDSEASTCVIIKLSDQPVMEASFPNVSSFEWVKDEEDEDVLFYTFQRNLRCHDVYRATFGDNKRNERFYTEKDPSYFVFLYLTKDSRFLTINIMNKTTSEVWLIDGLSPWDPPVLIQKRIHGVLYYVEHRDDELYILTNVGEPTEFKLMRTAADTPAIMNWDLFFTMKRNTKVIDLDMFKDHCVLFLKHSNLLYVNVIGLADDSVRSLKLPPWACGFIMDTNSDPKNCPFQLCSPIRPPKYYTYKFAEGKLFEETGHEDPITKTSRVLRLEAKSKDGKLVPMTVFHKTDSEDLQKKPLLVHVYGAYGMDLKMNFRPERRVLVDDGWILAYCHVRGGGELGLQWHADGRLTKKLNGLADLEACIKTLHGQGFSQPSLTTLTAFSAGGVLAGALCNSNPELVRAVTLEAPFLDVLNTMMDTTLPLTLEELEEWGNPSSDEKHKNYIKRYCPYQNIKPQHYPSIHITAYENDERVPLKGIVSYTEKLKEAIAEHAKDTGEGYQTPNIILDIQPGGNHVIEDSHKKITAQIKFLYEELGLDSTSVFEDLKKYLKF
GSTO1 counter: GSTO1 inhibition, counter-screen for RBBP9 inhibitors; P78417; recombinant GSTO1, activity-based probe fluorescence polarization; actives 1.1% (n = 300,000); inhibition, % at 5.96 µM; AID 1974;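 active = inhibition above the campaign mean inhibition plus 3 SD, cut at about 35% in these data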;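 note: 0% = GSTO1-1 with DMSO and 100% = wells lacking GSTO1-1 enzyme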
PME-1 primary: blocks human protein phosphatase methylesterase 1 | Q9Y570 | recombinant PME-1, FP-Rh probe fluorescence polarization | inhibition, % at 5.9 µM | actives 0.53% (n = 320,000) | AID 2130;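 active = inhibition above the campaign mean of all compounds plus 3 SD, cut at about 26% in these data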;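 note: competitive labeling of PME-1 active site by serine hydrolase directed probe; 0% = PME-1 with DMSO and 100% = wells lacking PME-1 enzyme; inhibitors block probe labeling so polarization falls and inhibition rises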
LYPLA1 counter: blocks human lysophospholipase 1, a PME1 counter-screen. O75608. recombinant LYPLA1, FP-Rh probe fluorescence polarization. inhibition, % at 5.9 µM. actives 0.16% (n = 320,000). AID 2174;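 active = inhibition above the mean of all tested compounds plus 3 SD, set per campaign, cut at about 14% in these data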;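 note: inhibitors block serine hydrolase probe labeling of LYPLA1 so polarization falls; 0% = enzyme with DMSO and 100% = wells lacking LYPLA1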
LYPLA2 inh: blocks human lysophospholipase 2, a PME1 counter-screen; recombinant LYPLA2, FP-Rh probe fluorescence polarization; inhibition, % at 5.9 µM; actives 0.38% (n = 320,000); AID 2177;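 active = inhibition above the screen-wide mean plus 3 SD, limit set per campaign, cut at about 26% in these data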;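 note: 0% = LYPLA2 with DMSO and 100% = wells lacking LYPLA2 enzyme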
Fam108B inh: counter-screen for RBBP9 inhibitors: inhibitors of mouse Fam108B | recombinant Fam108B, FP-Rh probe fluorescence polarization | inhibition, % at 9.51 µM | actives 0.33% (n = 300,000) | AID 1947;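 active = inhibition above the screen mean inhibition plus 3 SD, computed separately per campaign, cut at about 18% in these data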;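 note: inhibitors lower polarization as less probe binds the enzyme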
PREPL confirm: confirmation of human PREPL enzyme inhibitors; shares compounds with PREPL inhibitor; recombinant PREPL, fluorescence polarization activity probe; inhibition, % at 5.96 µM; actives 67% (n = 2,000); AID 2803;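 note: 0% = protein with DMSO and 100% = wells lacking protein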
Starred values were filed as active, the others as inactive; nt = no result given. Cut-off read from the data, not from the text of the source, unless noted: active = inhibition above about 43%; inactive = the rest.

SMILES	PREPL inhibitor	GSTO1 counter	PME-1 primary	LYPLA1 counter	LYPLA2 inh	Fam108B inh	PREPL confirm
COC(=O)C1CCN(c2ccc([N+](=O)[O-])cc2)CC1	-4	-8	-2	-3	2	0	nt
COc1cc(Cn2c(N)c(C#N)c3nc4ccccc4nc32)cc(OC)c1	12	13	15	-5	1	-4	nt
Cc1ccc(C(=O)c2coc3ccc(O)c(CN4CCN(C)CC4)c23)cc1	44*	12	-1	-3	7	3	43
S=C1NCN(Cc2cccnc2)CN1c1cccc2ccccc12	1	3	1	0	-5	0	nt
COc1ccc(NCc2nc3ccccc3n2CCOc2ccc(C)cc2)cc1	62*	3	11	-7	7	3	60*
O=C(Nc1cc(C(F)(F)F)ccc1-n1cncn1)c1ccc([N+](=O)[O-])o1	-2	8	0	-1	0	0	nt
O=C1/C(=C/c2ccccc2F)SC(=S)N1CCC(=O)N1CCCCC1CCO (centres undefined)	46*	0	-2	0	-1	-7	43*
O=C(COC(=O)c1ccc([N+](=O)[O-])o1)NCc1ccccc1	8	nt	nt	nt	nt	nt	nt
O=C1COc2ccc(S(=O)(=O)Nc3cccc(Cl)c3)cc2N1	0	23	-3	-4	2	1	nt
O=C(Cc1ccc(Cl)cc1)Nc1ccc(N2CCN(C(=O)c3ccco3)CC2)c(Cl)c1	54*	-20	3	-4	-1	0	47*
CCOC(=O)N1CCN(CC(=O)Nc2c(C(=O)OC)[nH]c3ccccc23)CC1	7	-2	0	1	2	3	nt
N#CC1=C(Nc2ccccc2)SC=C(c2ccc(F)cc2)N=C1N1CCOCC1	52*	-4	-1	2	-1	-2	36
O=C(Nc1ccccn1)Nc1ccccc1Cl	-3	-1	-2	-2	-3	0	nt
CNC(=O)NC(=O)C(OC(=O)Cc1cccc(C(F)(F)F)c1)c1ccccc1 (centres undefined)	-6	6	4	1	1	1	nt
COc1cc(-c2nnc(-c3ccncc3)o2)ccc1OCc1ccccc1	44*	6	-6	3	15	-2	43
CCN1C(=O)[C@H]2[C@@H](c3ccc(-c4ccc(F)cc4)cc3)N3CCCC[C@@]3(C(=O)OC)[C@H]2C1=O	45*	-1	-2	-2	2	-4	40
CN(C)CCCNC(=S)N1CCn2c(nc3ccccc32)C1	-75	4	-2	1	-1	1	nt
CCC(C)N=C1SCC(C)(/C=N/O)S1 (centres undefined)	7	15	6	3	9	6	nt
C/C(=N\NC(=O)C1CCCN(S(=O)(=O)c2ccccc2)C1)c1ccncc1 (centres undefined)	43*	4	-1	2	4	1	3
O=C1COc2ccc(-c3csc(=Nc4ccc(OC(F)F)cc4)n3CC3CCCO3)cc2N1 (centres undefined)	46*	6	8	-6	4	0	49*
Cc1cc(C)cc(OC(C)C(=O)NCCCn2ccnc2)c1 (centres undefined)	8	11	3	-1	6	1	nt
NC(=S)NNc1cccc2cccnc12	62*	62*	11	2	1	7	27
O=C(CCNC(=O)c1ccccc1Cl)Nc1cccc(S(=O)(=O)N2CCCC2)c1	13	nt	12	0	1	nt	nt
Cn1c(=O)[nH]c(=O)c2c1nc(CN1CCN(c3cccc(Cl)c3)CC1)n2CCN1CCOCC1	46*	5	-2	-3	-4	-2	42
COc1cccc(C(=O)COC(=O)CCC(=O)NC2CCCCC2)c1	-2	3	-3	-1	4	4	nt
SMILES	PREPL inhibitor	GSTO1 counter	PME-1 primary	LYPLA1 counter	LYPLA2 inh	Fam108B inh	PREPL confirm
O=C(c1ccccc1)N1CCN(c2ccc(NCc3ccc4c(c3)OCO4)cc2)CC1	74*	8	2	4	20	0	53*
CCSc1ncc(/C=N/Nc2ccc(Cl)cc2)n1C	43*	0	21	-2	2	9	36
CCSc1nnc(NC(=O)C(C)C)s1	1	2	5	1	2	3	nt
CN(CC(=O)Nc1ccccc1Cl)C(=O)CN1C(=O)C2CC=CCC2C1=O (centres undefined)	6	nt	nt	nt	nt	nt	nt
C#CCOCCOCCOCCNc1nc(N2CCN(C(=O)[C@H](Cc3cc4ccccc4[nH]3)n3cc([C@@H](N)CC(C)C)nn3)CC2)nc(N2CCN(C(=O)[C@H](Cc3cc4ccccc4[nH]3)n3cc([C@@H](N)CC(C)C)nn3)CC2)n1	69*	5	-4	-1	-2	8	56*
COc1ccc(C(CCNCc2ccc(N(C)C)cc2)c2ccccc2)cc1 (centres undefined)	54*	1	-2	1	0	2	64*
O=C(NCCCn1ccnc1)C1CCN(S(=O)(=O)c2cc([N+](=O)[O-])ccc2Cl)CC1	47*	nt	nt	nt	nt	nt	41
N#C/C(=C\c1cc(Br)ccc1F)C(=O)NC1CC1	3	-1	0	3	-4	-2	nt
Cc1ccc2c(c1)c1c(n2CC(O)CNC2CCCCC2)CCCC1 (centres undefined)	50*	-1	4	2	-4	0	46*
COc1cccc(N2CCN(c3ncnc4c3[nH]c3ccccc34)CC2C)c1 (centres undefined)	46*	-3	21	-6	-1	15	46*
